# This is one part of a sample in which the strongest signals are shown more often than they occur.
# B1: CcfD (Bacteroides vulgatus), A6KYX8 (protein)
# chain: MKYKNYFKSIIYLALGAFTLGSCEDFLDRQEDEKLTFDKIWESRNTTQQYWLNAMSFLPNENGSLQGDTEPYLGASDECTIAYDRQYRWINFGTWNPSQVPYYKMDHYYKGIRECNIFLQNVYKCSDPLVTKDQLDEWYWQTRFARAYYYFLMMRDYGPVFLLGDDLLDFTASTEELYRPRNTWDQCVNYVVSEMTQCAESGVVLQQSDLPAAKWGLATVGTCHAVISRLLLYSARPLFNGNKLYSTVKNPDAPDFPELSGVKLFPELDNTKWQKAAEAAKKLIDNPCYELYRAGNDNPYEDYYGVTHETWNKELIWTDRYNGLFSWGVGTVPTGVAGTAYGAVGPTQALVDAYAMNTGWYPITGYEADGTPIVEPLSGYELASELEKSSWIYPSGGWSNKADFEIEAPNMYKDREPRFYVTVFFGGNQWLHGNSATSISFAKGGNGNKSHDYPKSGYLCNRFYDHKLNSSEGQWGNITFPVFRLGEIYLNFIEAVLECKKNGVALDPSYEALAMEKWADLRKRAGLDPITSIYGQVSTEELIQLCRKERQIELAFERHRYFDTRTWMIATQTDNGKMYGMNTSCPLDAGMKGTETPDGFWERTAFETRVFQNKHYLYPFSQRELDRNKLLTQNYGW
# Key:
# Experiment in all cases: glycan array binding signal (z-score within array); higher = stronger binding
# Conditions in all cases: glycan notation: IUPAC condensed, linker removed
# [1] = biological target: Fuc(a1-2)Gal(b1-4)Fuc(a1-3)]GlcNAc(b1-2)Man(a1-3)[Fuc(a1-2)Gal(b1-4)[Fuc(a1-3)]GlcNAc(b1-2)Man(a1-6)]Man(b1-4)GlcNAc(b1-4)GlcNAc
# How it was run: (§1)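 Columns mapping to the same glycan were averaged after glycan names were converted to IUPAC-condensed notation. The data come from 3228 arrays in the Consortium for Functional Glycomics database, limited to those with an available protein sequence. Binding is reported as a within-array Z-score averaged across arrays of one protein sequence and across linkers.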
# [2] = biological target: Fuc(a1-2)Gal(b1-4)GlcNAc(b1-2)Man(a1-3)[Fuc(a1-2)Gal(b1-4)GlcNAc(b1-2)Man(a1-6)]Man(b1-4)GlcNAc(b1-4)GlcNAc
# How it was run: as §1
# [3] = biological target: Fuc(a1-2)Gal(b1-4)GlcNAc(b1-3)Gal(b1-4)GlcNAc(b1-2)Man(a1-3)[Fuc(a1-2)Gal(b1-4)GlcNAc(b1-3)Gal(b1-4)GlcNAc(b1-2)Man(a1-6)]Man(b1-4)GlcNAc(b1-4)GlcNAc
# How it was run: as §1
# [4] = biological target: Fuc(a1-2)Gal(b1-4)GlcNAc(b1-6)GalNAc
# How it was run: as §1
# [5] = biological target: Fuc(a1-2)Gal(b1-4)GlcNAc6S
# How it was run: as §1
# [6] = biological target: Fuc(a1-2)Gal(b1-4)[Fuc(a1-3)]GlcNAc(b1-3)GalNAc
# How it was run: as §1
# [7] = biological target: Fuc(a1-2)[Gal(a1-3)]Gal(b1-3)GlcNAc(b1-2)Man(a1-3)[Fuc(a1-2)[Gal(a1-3)]Gal(b1-3)GlcNAc(b1-2)Man(a1-6)]Man(b1-4)GlcNAc(b1-4)GlcNAc
# How it was run: as §1
# [8] = biological target: Fuc(a1-2)[Gal(a1-3)]Gal(b1-4)GlcNAc(b1-2)Man
# How it was run: as §1
# [9] = biological target: Fuc(a1-2)[GalNAc(a1-3)]Gal(b1-3)GlcNAc(b1-6)GalNAc
# How it was run: as §1
# [10] = biological target: Fuc(a1-2)[GalNAc(a1-3)]Gal(b1-4)GlcNAc(b1-2)Man(a1-3)[Fuc(a1-2)[GalNAc(a1-3)]Gal(b1-4)GlcNAc(b1-2)Man(a1-6)]Man(b1-4)GlcNAc(b1-4)GlcNAc
# How it was run: as §1
# [11] = biological target: Fuc(a1-2)[GalNAc(a1-3)]Gal(b1-4)GlcNAc(b1-3)[Fuc(a1-2)[GalNAc(a1-3)]Gal(b1-4)GlcNAc(b1-6)]GalNAc
# How it was run: as §1
# [12] = biological target: Fuc(a1-3)[Gal3S(b1-4)]Glc
# How it was run: as §1
# Gal(a1-3)Gal = biological target: Gal(a1-3)Gal
# How it was run: as §1
# [13] = biological target: Gal(a1-3)Gal(b1-4)[Fuc(a1-3)]GlcNAc
# How it was run: as §1
# [14] = biological target: Gal(b1-3)[Fuc(a1-4)]GlcNAc
# How it was run: as §1
# [15] = biological target: Gal(b1-4)GalNAc(b1-3)[Fuc(a1-2)]Gal(b1-4)GlcNAc
# How it was run: as §1
# [16] = biological target: Gal(b1-4)GlcNAc(b1-2)Man(a1-3)Man(b1-4)GlcNAc(b1-4)GlcNAc
# How it was run: as §1
# [17] = biological target: Gal(b1-4)GlcNAc(b1-2)[Gal(b1-4)GlcNAc(b1-4)]Man(a1-3)[GlcNAc(b1-4)][Gal(b1-4)GlcNAc(b1-2)[Gal(b1-4)GlcNAc(b1-6)]Man(a1-6)]Man(b1-4)GlcNAc(b1-4)GlcNAc
# How it was run: as §1
# [18] = biological target: Gal(b1-4)GlcNAc(b1-3)Gal(b1-3)GlcNAc
# How it was run: as §1
# [19] = biological target: Gal(b1-4)GlcNAc(b1-3)Gal(b1-4)GlcNAc(b1-3)Gal(b1-4)GlcNAc
# How it was run: as §1
# [20] = biological target: Gal(b1-4)GlcNAc(b1-3)Gal(b1-4)GlcNAc(b1-3)Gal(b1-4)GlcNAc(b1-3)Gal(b1-4)GlcNAc(b1-2)Man(a1-3)[Gal(b1-4)GlcNAc(b1-3)Gal(b1-4)GlcNAc(b1-3)Gal(b1-4)GlcNAc(b1-3)Gal(b1-4)GlcNAc(b1-2)Man(a1-6)]Man(b1-4)GlcNAc(b1-4)[Fuc(a1-6)]GlcNAc
# How it was run: as §1
# [21] = biological target: GalNAc(b1-4)GlcNAc(b1-2)Man
# How it was run: as §1
# GalNAc3S(b1-4)GlcNAc3S = biological target: GalNAc3S(b1-4)GlcNAc3S
# How it was run: as §1
# [22] = biological target: GlcNAc(b1-2)[GlcNAc(b1-6)]Man(a1-6)[GlcNAc(b1-2)Man(a1-3)]Man(b1-4)GlcNAc(b1-4)GlcNAc
# How it was run: as §1
# GlcNAc(b1-3)Gal(b1-4)Glc = biological target: GlcNAc(b1-3)Gal(b1-4)Glc
# How it was run: as §1
# [23] = biological target: GlcNAc(b1-3)Gal(b1-4)GlcNAc
# How it was run: as §1
# [24] = biological target: GlcNAc(b1-3)Gal(b1-4)GlcNAc(b1-2)[GlcNAc(b1-3)Gal(b1-4)GlcNAc(b1-6)]Man(a1-6)[GlcNAc(b1-3)Gal(b1-4)GlcNAc(b1-2)Man(a1-3)]Man(b1-4)GlcNAc(b1-4)GlcNAc
# How it was run: as §1
# GlcNAc(b1-3)GalNAc = biological target: GlcNAc(b1-3)GalNAc
# How it was run: as §1
# [25] = biological target: GlcNAc(b1-3)[GlcNAc(b1-4)][GlcNAc(b1-6)]GlcNAc
# How it was run: as §1
# [26] = biological target: Man(a1-3)[Man(a1-6)]Man(a1-6)[Man(a1-2)Man(a1-3)]Man(b1-4)GlcNAc(b1-4)GlcNAc
# How it was run: as §1
# [27] = biological target: Neu5Ac(a2-3)Gal(b1-3)GalNAc(b1-4)Gal(b1-4)Glc
# How it was run: as §1
# [28] = biological target: Neu5Ac(a2-3)Gal(b1-3)GalNAc(b1-4)[Neu5Ac(a2-3)]Gal(b1-4)Glc
# How it was run: as §1
# [29] = biological target: Neu5Ac(a2-3)Gal(b1-3)GlcNAc(b1-2)Man(a1-3)[GlcNAc(b1-4)][Neu5Ac(a2-3)Gal(b1-3)GlcNAc(b1-2)Man(a1-6)]Man(b1-4)GlcNAc(b1-4)GlcNAc
# How it was run: as §1
# Neu5Ac(a2-3)Gal(b1-4)Glc = biological target: Neu5Ac(a2-3)Gal(b1-4)Glc
# How it was run: as §1
# [30] = biological target: Neu5Ac(a2-3)Gal(b1-4)GlcNAc(b1-3)Gal(b1-4)GlcNAc(b1-3)GalNAc
# How it was run: as §1
# [31] = biological target: Neu5Ac(a2-3)Gal(b1-4)GlcNAc(b1-3)Gal(b1-4)GlcNAc(b1-3)[Neu5Ac(a2-3)Gal(b1-4)GlcNAc(b1-3)Gal(b1-4)GlcNAc(b1-6)]GalNAc
# How it was run: as §1
# [32] = biological target: Neu5Ac(a2-3)Gal(b1-4)GlcNAc(b1-6)[Neu5Ac(a2-3)Gal(b1-3)]GalNAc
# How it was run: as §1
# [33] = biological target: Neu5Ac(a2-3)Gal(b1-4)[Fuc(a1-3)]GlcNAc(b1-3)GalNAc
# How it was run: as §1
# [34] = biological target: Neu5Ac(a2-6)Gal(b1-4)GlcNAc(b1-2)Man(a1-6)[Gal(b1-4)GlcNAc(b1-2)Man(a1-3)]Man(b1-4)GlcNAc(b1-4)GlcNAc
# How it was run: as §1
# [35] = biological target: Neu5Ac(a2-6)Gal(b1-4)GlcNAc(b1-2)Man(a1-6)[GlcNAc(b1-2)Man(a1-3)]Man(b1-4)GlcNAc(b1-4)GlcNAc
# How it was run: as §1
# [36] = biological target: Neu5Ac(a2-6)Gal(b1-4)GlcNAc(b1-3)Gal(b1-4)GlcNAc(b1-6)[Gal(b1-3)]GalNAc
# How it was run: as §1
# [37] = biological target: Neu5Ac(a2-6)GlcNAc(b1-4)GlcNAc
# How it was run: as §1
# [38] = biological target: Neu5Ac(a2-8)Neu5Ac(a2-8)Neu5Ac(a2-3)Gal(b1-4)Glc
# How it was run: as §1
# [39] = biological target: Neu5Ac(a2-8)Neu5Ac(a2-8)Neu5Ac(a2-3)[GalNAc(b1-4)]Gal(b1-4)Glc
# How it was run: as §1
# [40] = biological target: Neu5Gc(a2-8)Neu5Gc(a2-6)Gal(b1-4)GlcNAc
# How it was run: as §1
binder,measurement,setting,value
B1,glycan array binding signal (z-score),[1],2
same,glycan array binding signal (z-score),[2],4.7
same,glycan array binding signal (z-score),[3],4.15
same,glycan array binding signal (z-score),[4],0.552
same,glycan array binding signal (z-score),[5],1.84
same,glycan array binding signal (z-score),[6],0.374
same,glycan array binding signal (z-score),[7],3.23
same,glycan array binding signal (z-score),[8],-0.282
same,glycan array binding signal (z-score),[9],-0.82
same,glycan array binding signal (z-score),[10],4.4
same,glycan array binding signal (z-score),[11],0.323
same,glycan array binding signal (z-score),[12],-0.429
same,glycan array binding signal (z-score),Gal(a1-3)Gal,0.343
same,glycan array binding signal (z-score),[13],0.14
same,glycan array binding signal (z-score),[14],-0.269
same,glycan array binding signal (z-score),[15],-0.749
same,glycan array binding signal (z-score),[16],3
same,glycan array binding signal (z-score),[17],-0.683
same,glycan array binding signal (z-score),[18],-0.932
same,glycan array binding signal (z-score),[19],-1.02
same,glycan array binding signal (z-score),[20],0.003
same,glycan array binding signal (z-score),[21],-0.896
same,glycan array binding signal (z-score),GalNAc3S(b1-4)GlcNAc3S,-0.21
same,glycan array binding signal (z-score),[22],-0.663
same,glycan array binding signal (z-score),GlcNAc(b1-3)Gal(b1-4)Glc,-0.881
same,glycan array binding signal (z-score),[23],-1.04
same,glycan array binding signal (z-score),[24],3.38
same,glycan array binding signal (z-score),GlcNAc(b1-3)GalNAc,-0.332
same,glycan array binding signal (z-score),[25],2.41
same,glycan array binding signal (z-score),[26],-0.673
same,glycan array binding signal (z-score),[27],-0.17
same,glycan array binding signal (z-score),[28],2.47
same,glycan array binding signal (z-score),[29],-0.526
same,glycan array binding signal (z-score),Neu5Ac(a2-3)Gal(b1-4)Glc,-0.589
same,glycan array binding signal (z-score),[30],-0.693
same,glycan array binding signal (z-score),[31],-0.429
same,glycan array binding signal (z-score),[32],5
same,glycan array binding signal (z-score),[33],-0.078
same,glycan array binding signal (z-score),[34],6.49
same,glycan array binding signal (z-score),[35],7
same,glycan array binding signal (z-score),[36],-0.841
same,glycan array binding signal (z-score),[37],0.582
same,glycan array binding signal (z-score),[38],-0.871
same,glycan array binding signal (z-score),[39],-0.556
same,glycan array binding signal (z-score),[40],-1.1

# From the supplement of paper PMC8728848
